In the supplement of paper PMC11732987, “Enantioselective OTUD7B fragment discovery through chemoproteomics screening and high-throughput optimisation” (Communications Chemistry, 2025):

Experiments:
Test in all cases: log2 ratio of Biotin-Ahx-Ub-VS probe labelling (fragment/DMSO); higher = less target engagement (more negative = stronger competition), active = hit call of the paper (q ≤ 0.05, log2 ratio ≤ -1)
Conditions in all cases: compound concentration: 200 uM; treatment time: 3 h
USP42 = biological target: T1, USP42 (UniProt Q9H9J4)
T1 sequence (whole entry): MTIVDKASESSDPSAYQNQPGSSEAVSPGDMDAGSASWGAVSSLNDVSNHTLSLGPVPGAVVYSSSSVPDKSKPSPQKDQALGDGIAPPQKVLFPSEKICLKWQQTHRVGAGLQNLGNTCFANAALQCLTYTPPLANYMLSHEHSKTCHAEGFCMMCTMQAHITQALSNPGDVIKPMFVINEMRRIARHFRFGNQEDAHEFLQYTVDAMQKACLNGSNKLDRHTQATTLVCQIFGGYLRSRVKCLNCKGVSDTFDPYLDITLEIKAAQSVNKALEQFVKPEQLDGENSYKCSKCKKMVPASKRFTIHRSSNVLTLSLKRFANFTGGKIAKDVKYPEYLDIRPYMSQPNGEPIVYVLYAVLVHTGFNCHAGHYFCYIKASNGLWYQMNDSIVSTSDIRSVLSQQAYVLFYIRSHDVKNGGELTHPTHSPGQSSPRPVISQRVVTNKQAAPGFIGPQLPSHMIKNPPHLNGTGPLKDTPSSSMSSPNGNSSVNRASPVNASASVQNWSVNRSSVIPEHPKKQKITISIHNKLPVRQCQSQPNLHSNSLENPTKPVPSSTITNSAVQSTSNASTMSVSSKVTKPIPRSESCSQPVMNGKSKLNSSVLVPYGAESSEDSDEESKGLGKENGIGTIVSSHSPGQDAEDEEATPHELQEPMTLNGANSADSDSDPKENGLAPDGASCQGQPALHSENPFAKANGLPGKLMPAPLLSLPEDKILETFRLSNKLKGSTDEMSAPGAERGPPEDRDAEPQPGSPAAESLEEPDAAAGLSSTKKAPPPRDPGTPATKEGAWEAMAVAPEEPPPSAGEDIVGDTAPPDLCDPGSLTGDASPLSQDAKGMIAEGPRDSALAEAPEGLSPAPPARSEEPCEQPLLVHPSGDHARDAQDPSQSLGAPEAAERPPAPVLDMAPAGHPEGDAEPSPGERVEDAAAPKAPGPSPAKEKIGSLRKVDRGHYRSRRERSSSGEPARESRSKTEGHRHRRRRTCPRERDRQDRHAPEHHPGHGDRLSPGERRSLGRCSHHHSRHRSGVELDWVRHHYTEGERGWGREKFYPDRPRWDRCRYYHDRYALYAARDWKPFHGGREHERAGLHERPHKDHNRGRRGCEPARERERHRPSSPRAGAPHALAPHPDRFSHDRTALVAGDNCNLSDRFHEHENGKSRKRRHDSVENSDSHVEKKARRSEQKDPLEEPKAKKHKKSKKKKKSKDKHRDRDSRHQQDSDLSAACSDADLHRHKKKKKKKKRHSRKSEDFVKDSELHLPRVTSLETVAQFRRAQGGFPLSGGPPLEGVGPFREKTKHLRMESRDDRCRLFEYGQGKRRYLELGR
How it was run: (§1)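 In triplicate, 495 µg of HEK293T lysate per sample was incubated with fragment at 200 µM or vehicle for 3 h. Biotin-Ahx-Ub-VS was then added to 0.5 µM final for 1 h, and labelled DUBs were captured with NeutrAvidin, digested with LysC and trypsin, and measured by diaPASEF LC-MS/MS. Data are average log2 fragment/vehicle ratios by unpaired t-test from global-median-normalised Spectronaut label-free quantities, restricted to proteins with ≥2 unique peptides.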

USP46 = USP46 (UniProt P62068)
How it was run: as §1

USP47 = biological target: T2, USP47 (UniProt Q96K76)
T2 sequence (whole entry): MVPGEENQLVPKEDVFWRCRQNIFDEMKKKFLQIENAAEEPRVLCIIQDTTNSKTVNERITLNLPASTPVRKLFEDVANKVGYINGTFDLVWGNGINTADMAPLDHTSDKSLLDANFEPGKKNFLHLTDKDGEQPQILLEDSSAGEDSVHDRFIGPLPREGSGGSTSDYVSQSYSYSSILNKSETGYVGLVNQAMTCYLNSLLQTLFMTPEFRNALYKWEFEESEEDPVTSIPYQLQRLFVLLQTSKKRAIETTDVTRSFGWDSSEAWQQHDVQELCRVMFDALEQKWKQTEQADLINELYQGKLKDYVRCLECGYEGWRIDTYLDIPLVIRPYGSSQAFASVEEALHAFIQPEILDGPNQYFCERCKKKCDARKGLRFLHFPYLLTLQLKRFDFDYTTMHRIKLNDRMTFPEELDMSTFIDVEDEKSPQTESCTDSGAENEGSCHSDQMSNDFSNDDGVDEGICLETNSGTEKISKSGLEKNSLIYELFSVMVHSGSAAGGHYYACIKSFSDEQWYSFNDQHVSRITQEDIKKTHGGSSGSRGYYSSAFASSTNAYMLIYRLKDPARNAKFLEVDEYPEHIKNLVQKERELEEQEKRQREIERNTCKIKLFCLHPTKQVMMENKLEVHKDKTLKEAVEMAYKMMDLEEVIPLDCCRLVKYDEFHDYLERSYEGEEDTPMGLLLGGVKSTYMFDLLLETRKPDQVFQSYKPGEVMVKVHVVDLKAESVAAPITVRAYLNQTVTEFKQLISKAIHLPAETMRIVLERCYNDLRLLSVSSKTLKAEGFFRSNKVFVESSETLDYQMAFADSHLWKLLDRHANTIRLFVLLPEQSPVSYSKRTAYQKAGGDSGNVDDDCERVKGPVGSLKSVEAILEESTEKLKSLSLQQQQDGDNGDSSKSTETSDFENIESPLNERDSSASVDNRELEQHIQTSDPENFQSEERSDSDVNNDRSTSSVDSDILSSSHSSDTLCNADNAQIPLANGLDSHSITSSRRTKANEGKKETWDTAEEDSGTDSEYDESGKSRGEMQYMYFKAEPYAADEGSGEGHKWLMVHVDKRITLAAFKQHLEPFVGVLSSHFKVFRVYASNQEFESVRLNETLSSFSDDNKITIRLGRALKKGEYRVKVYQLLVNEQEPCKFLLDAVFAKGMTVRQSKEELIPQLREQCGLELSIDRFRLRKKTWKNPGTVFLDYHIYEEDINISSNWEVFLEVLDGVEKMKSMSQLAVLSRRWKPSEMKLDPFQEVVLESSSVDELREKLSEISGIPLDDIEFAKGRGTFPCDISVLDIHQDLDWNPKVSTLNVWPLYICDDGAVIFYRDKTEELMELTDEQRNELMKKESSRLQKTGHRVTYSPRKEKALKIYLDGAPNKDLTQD
How it was run: as §1

USP48 = biological target: T3, USP48 (UniProt Q86UV5)
T3 sequence (whole entry): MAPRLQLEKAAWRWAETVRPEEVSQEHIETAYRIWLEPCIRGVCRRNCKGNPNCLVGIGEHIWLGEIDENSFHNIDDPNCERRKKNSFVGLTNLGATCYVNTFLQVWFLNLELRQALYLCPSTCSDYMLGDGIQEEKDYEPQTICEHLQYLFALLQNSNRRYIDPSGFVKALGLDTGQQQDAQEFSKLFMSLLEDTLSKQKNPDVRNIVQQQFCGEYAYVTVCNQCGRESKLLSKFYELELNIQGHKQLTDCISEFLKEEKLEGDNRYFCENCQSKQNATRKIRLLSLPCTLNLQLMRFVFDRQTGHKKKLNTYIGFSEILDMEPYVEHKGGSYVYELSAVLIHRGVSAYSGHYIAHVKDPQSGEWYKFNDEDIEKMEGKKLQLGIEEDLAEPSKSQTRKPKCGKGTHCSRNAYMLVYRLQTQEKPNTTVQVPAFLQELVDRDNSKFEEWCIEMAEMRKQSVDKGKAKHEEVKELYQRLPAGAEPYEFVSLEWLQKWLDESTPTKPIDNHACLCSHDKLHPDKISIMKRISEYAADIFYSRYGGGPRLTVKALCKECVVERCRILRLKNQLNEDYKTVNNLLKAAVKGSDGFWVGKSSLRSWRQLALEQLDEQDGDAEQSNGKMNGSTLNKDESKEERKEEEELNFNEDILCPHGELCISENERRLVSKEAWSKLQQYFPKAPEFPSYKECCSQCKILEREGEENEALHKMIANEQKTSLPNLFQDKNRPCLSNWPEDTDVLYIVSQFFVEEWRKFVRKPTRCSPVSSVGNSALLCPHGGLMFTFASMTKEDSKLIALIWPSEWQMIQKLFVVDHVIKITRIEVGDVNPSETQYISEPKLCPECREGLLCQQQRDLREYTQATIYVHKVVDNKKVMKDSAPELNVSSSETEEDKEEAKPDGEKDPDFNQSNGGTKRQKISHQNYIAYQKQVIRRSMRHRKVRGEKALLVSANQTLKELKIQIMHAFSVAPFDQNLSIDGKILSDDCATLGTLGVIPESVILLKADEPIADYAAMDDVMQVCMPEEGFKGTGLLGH
How it was run: as §1

USP5 = biological target: T4, USP5 (UniProt P45974)
T4 sequence (whole entry): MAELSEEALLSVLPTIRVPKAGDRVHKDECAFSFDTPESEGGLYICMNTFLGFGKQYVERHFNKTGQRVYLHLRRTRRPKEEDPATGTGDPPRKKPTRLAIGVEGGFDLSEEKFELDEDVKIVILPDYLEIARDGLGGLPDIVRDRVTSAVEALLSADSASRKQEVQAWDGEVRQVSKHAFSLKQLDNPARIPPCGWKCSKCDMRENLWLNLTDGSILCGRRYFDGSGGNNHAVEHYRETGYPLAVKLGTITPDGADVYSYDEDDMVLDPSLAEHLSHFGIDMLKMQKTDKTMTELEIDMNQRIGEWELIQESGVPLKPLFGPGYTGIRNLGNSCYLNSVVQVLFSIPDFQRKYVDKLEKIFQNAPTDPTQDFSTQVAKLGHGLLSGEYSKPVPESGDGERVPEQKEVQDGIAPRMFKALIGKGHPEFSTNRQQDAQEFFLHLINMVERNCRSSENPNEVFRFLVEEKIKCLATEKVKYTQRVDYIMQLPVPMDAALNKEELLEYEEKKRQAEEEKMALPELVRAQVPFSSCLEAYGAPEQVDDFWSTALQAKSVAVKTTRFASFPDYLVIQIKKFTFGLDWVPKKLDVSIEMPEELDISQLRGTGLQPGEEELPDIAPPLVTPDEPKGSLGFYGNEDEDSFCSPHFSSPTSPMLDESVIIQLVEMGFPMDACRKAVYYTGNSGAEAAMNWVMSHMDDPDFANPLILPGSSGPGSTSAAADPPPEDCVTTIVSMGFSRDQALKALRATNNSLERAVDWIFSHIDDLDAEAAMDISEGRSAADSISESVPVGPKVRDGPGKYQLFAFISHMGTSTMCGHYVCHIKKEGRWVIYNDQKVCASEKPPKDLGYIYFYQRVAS
How it was run: as §1

USP54 = USP54 (UniProt Q70EL1)
How it was run: as §1

USP7 = USP7 (UniProt Q93009)
How it was run: as §1

USP8 = biological target: T5, USP8 (UniProt P40818)
T5 sequence (whole entry): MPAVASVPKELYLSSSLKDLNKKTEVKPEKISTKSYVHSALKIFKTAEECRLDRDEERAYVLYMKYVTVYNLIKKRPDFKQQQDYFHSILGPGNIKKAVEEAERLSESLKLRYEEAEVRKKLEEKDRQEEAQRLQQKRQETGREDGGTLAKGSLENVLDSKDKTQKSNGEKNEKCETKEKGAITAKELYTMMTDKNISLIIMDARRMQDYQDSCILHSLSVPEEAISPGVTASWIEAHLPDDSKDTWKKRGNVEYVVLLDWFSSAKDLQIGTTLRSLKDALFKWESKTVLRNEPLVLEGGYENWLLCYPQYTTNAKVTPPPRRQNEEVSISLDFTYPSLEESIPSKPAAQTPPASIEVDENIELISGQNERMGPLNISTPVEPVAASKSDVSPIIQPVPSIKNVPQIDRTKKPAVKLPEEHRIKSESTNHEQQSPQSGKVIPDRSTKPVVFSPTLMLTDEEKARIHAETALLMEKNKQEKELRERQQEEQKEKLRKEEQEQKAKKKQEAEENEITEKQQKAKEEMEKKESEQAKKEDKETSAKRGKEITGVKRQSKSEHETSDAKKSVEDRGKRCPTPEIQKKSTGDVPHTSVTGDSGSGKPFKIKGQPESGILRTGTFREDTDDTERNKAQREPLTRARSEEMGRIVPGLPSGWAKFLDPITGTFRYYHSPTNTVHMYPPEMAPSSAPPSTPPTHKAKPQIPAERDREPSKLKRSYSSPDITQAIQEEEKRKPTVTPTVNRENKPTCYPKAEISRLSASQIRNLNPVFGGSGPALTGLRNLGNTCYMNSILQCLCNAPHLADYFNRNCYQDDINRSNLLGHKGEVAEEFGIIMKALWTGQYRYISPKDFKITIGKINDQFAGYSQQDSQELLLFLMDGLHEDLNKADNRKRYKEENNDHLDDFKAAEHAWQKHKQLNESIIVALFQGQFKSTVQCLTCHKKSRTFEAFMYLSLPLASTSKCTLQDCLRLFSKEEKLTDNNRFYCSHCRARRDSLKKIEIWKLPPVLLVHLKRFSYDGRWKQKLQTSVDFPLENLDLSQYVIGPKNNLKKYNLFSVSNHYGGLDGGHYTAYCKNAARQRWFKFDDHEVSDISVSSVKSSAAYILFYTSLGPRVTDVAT
How it was run: as §1

Measured: log2 ratio of Biotin-Ahx-Ub-VS probe labelling

Sequence of USP46 (P62068 whole entry): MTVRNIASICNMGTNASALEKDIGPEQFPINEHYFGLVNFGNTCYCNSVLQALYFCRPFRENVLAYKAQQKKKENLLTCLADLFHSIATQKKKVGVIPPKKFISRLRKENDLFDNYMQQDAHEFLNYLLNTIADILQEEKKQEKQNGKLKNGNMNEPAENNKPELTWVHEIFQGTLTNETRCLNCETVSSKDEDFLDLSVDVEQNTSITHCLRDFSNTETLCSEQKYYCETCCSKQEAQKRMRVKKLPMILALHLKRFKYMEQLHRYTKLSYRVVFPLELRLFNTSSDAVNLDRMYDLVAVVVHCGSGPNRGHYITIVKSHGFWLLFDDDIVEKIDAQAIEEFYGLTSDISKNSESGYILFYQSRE
Sequence of USP7 (Q93009 whole entry, looked up): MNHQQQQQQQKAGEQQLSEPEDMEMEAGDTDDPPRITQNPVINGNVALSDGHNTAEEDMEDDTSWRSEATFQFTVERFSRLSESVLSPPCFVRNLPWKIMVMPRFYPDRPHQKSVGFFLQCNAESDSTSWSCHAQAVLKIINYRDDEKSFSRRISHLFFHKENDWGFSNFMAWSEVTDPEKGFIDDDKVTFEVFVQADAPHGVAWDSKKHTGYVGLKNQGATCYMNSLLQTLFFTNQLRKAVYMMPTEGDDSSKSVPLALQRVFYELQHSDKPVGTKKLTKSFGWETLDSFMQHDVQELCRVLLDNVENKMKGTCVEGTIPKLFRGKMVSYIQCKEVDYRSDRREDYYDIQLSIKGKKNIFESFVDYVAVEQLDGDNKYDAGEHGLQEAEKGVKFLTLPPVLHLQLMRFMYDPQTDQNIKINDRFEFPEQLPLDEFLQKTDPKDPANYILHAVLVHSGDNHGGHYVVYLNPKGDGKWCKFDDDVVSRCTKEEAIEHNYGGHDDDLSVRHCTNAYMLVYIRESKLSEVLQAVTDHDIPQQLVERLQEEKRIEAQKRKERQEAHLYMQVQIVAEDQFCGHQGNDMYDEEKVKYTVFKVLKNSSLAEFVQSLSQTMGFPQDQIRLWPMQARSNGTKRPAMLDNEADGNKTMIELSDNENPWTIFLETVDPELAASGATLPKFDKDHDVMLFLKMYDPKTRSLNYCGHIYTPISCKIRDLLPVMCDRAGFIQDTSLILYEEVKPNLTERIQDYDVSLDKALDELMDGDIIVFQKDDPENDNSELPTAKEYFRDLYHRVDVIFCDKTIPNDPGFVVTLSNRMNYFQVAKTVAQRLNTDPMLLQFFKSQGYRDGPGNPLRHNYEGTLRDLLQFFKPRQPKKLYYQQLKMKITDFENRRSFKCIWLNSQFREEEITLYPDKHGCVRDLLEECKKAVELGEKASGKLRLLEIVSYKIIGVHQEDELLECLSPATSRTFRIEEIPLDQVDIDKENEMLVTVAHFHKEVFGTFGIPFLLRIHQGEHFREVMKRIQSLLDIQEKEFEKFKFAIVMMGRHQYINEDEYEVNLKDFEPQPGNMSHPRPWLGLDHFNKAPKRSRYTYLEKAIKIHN
Sequence of USP54 (Q70EL1 whole entry): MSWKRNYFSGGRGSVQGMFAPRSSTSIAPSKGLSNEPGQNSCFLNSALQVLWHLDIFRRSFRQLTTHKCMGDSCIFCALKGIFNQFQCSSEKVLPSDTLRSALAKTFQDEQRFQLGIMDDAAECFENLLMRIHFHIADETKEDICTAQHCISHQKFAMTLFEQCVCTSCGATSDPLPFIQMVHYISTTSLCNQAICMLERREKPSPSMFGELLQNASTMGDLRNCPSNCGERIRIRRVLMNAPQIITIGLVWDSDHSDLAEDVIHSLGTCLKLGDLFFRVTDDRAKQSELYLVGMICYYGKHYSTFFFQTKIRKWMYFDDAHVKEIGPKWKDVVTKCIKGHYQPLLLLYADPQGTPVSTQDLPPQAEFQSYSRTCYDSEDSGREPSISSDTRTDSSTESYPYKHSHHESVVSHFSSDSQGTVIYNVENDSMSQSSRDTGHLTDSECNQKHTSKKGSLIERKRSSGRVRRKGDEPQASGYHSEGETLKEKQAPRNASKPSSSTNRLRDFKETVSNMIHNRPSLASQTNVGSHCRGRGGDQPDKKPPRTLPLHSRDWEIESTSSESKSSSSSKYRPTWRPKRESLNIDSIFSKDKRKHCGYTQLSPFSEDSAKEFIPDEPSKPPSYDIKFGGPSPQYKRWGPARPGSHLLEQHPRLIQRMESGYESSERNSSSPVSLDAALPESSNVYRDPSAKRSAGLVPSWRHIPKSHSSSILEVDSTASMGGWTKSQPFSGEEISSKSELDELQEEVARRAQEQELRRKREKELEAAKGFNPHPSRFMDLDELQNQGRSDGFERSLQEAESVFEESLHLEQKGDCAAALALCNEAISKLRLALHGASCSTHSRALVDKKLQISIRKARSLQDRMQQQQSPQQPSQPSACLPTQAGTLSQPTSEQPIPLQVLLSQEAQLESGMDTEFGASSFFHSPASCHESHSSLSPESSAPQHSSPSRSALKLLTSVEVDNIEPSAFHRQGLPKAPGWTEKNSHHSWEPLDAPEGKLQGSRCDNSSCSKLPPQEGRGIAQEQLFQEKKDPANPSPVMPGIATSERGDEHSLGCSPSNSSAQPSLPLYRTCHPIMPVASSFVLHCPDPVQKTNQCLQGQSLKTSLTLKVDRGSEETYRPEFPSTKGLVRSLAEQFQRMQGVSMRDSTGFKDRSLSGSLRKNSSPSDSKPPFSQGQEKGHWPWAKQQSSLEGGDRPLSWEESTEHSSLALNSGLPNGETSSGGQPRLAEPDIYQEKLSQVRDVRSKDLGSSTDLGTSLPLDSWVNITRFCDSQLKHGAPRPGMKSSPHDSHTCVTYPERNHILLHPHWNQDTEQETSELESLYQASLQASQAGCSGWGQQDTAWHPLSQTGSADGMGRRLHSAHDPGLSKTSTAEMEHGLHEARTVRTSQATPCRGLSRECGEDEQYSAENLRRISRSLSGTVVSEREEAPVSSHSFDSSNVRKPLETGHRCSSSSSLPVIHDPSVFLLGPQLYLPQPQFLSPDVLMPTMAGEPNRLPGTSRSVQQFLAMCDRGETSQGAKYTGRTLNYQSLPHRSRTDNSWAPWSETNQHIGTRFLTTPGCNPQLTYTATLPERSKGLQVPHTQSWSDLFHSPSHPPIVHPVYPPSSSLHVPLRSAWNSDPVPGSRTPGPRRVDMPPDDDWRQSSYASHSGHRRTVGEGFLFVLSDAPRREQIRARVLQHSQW

Cl.O=C(CCl)NCc1ccnc(Oc2ccccc2F)c1
inactive: USP42 -0.336 | USP46 0.0702 | USP47 -0.71 | USP48 -0.278 | USP5 0.126 | USP54 0.365 | USP7 -0.357 | USP8 -0.181
